This is a sample that favours compounds with a hit; in the whole collection about 4.2% have one here.
TIM10 inh = growth inhibitors of TIM10 yeast strain. S. cerevisiae TIM10 strain growth, BacTiter-Glo luminescence, 24 h. 1.4% of 330,000 active. AID 463195. inhibition, % at 10 µM;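 active = inhibition of 40% or more at the single tested concentration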;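 also: wild-type TIM10 isogenic control strain grown at permissive 25 °C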
NALP1 yeast inh = inhibitors of NALP1 inflammasome in yeast; inhibition, % at 10 µM; 0.61% of 280,000 active; S. cerevisiae NALP1/ASC/caspase-1 growth, X-gal OD620, 72 h; AID 2071; in the data active = inhibition mostly above about 24%, no sharp cut-off; inactive = mostly below about 32%
NLRP3 yeast inh = blocks the NALP3 inflammasome reconstituted in yeast; inhibition, % at 10 µM; 0.39% of 330,000 active; Yeast reconstituted NLRP3/ASC/caspase-1, beta-gal luminescence, 24 h;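 active = inhibition of 50% or more; inactive = inhibition below 50%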;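 also: plate controls were induced DMSO wells for no effect and uninduced yeast grown without galactose for full effect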
V-ATPase pH = yeast V-ATPase proton transport regulation by pHLuorin. S. cerevisiae, pHLuorin cytosolic pH fluorescence. response, % at 10 µM. 0.37% of 350,000 active. AID 504577; in the data active = response mostly above about 7.3%, no sharp cut-off; inactive = mostly below about 5.4%; also: actives read high
tim23-1 inh = inhibits growth of tim23-1 mutant yeast; 1.3% of 330,000 active; S. cerevisiae tim23-1 growth, BacTiter-Glo luminescence, 24 h; inhibition, % at 20 µM;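 active = growth inhibition of the mutant yeast at or above 50%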;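 also: temperature-sensitive mutant grown at 25 °C; plate controls were DMSO-treated mutant yeast for no effect and medium wells lacking yeast for full effect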
tim10-1 inh = tim10-1 yeast growth inhibition; inhibition, % at 20 µM; S. cerevisiae tim10-1 ts strain growth, BacTiter-Glo, 24 h; 2.2% of 330,000 active;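 active = inhibition of at least 40%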;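 also: mutant grown at 25 °C; 0% = DMSO wells with yeast and 100% = wells holding no yeast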
NALP3 yeast conf = NALP3 inhibition confirmation in yeast; shares compounds with NLRP3 yeast inh; yeast expressing human NALP3, luminescence; inhibition, % at 10 µM; 81% of 1,300 active; in the data active = inhibition above about 48%
Casp1-ASC yeast = active in yeast caspase-1-ASC counter-screen for NALP3 inhibitors; shares compounds with NLRP3 yeast inh; 66% of 1,000 active; yeast expressing Caspase-1-ASC, luminescence counter screen; inhibition, % at 10 µM
NALP3 yeast rt = retest-confirmed inhibitor of NALP3 in yeast; shares compounds with NLRP3 yeast inh; yeast expressing human NALP3, luminescence read-out; inhibition, % at 10 µM; 53% of 1,000 active
* hit, by the source's call; . = no result shown. Rule as the data show it, unless noted: active = inhibition above about 50%; inactive = the rest.

SMILES	TIM10 inh	NALP1 yeast inh	NLRP3 yeast inh	V-ATPase pH	tim23-1 inh	tim10-1 inh	NALP3 yeast conf	Casp1-ASC yeast	NALP3 yeast rt
O=C(NNC(=S)Nc1ccc(Br)cc1)c1cccnc1	13	0	53*	-2	14	18	50*	.	.
CC(C)Cc1csc(NC(=O)c2ccc(Br)cc2)c1C(=O)O	24	-4	-3	-1	30	-12	.	.	.
O=C(Nc1cc2ccccc2oc1=O)c1ccccc1	13	11	60*	1	2	16	73*	51*	53*
CCN(CC)S(=O)(=O)c1ccc2nc(SC)sc2c1	1	17	75*	0	27	-2	82*	73*	66*
C[C@H](CO)N1C[C@H](C)[C@@H](CN(C)C(=O)Nc2ccc(C(F)(F)F)cc2)Oc2ccc(NC(=O)Cn3cnnn3)cc2C1=O	-1	.	7	-2	-1	-2	.	.	.
CSc1ncc(C(=O)Nc2ccccc2)cn1	-6	11	59*	2	-3	-44	72*	57*	55*
Cc1ccc(C)c2sc(NC(=O)C3CC3)nc12	38	0	1	-2	38	39	.	.	.
CC(NC(=O)c1ccccc1Br)c1ccc2c(c1)CCCC2 (configuration not stated)	6	7	57*	1	4	-20	70*	52*	31
O=[N+]([O-])c1cc(Cc2ccccc2)cc(C=Nc2ccc(N3CCOCC3)cc2)c1O	.	59	.	7	.	.	.	.	.
O=C(c1nnsc1S(=O)(=O)c1ccc(Cl)cc1)N1CCOCC1	17	5	57*	2	35	38	52*	54*	50*
O=Nc1c2cc(-c3ccccc3)[nH]nc-2c2ccccc12	.	27	.	0	.	.	.	.	.
CCn1cc(CNC(=O)c2cccc([N+](=O)[O-])c2)c(C)n1	-19	20	13	0	6	15	.	.	.
Cc1ccc(SCCNC(=S)Nc2ccc(C)c(C)c2)cc1	34	24	39	6	39	38	.	.	.
CC(C)(c1cc(Br)c(O)c(Br)c1)c1cc(Br)c(O)c(Br)c1	22	.	53*	4	4	-64	49*	.	.
CN1CCc2nc3ccc(Cl)cc3c(-c3ccccc3Cl)c2C1	12	41	57*	-1	12	6	57*	42	41
COc1ccccc1-c1cc(C(=O)NC2CCCC2)no1	19	21	53*	-1	35	-4	50*	50*	49
C/C=C/c1ccc(OCC(=O)NCc2ccccc2OC)c(OC)c1	5	-4	50*	5	24	-4	25	.	.
CC(C)(C)[C@H]1C=C(C(=O)Nc2ccccc2)O[C@@H](OCc2ccc(CO)cc2)C1	-18	12	53*	-3	15	-8	59*	61*	53*
O=C(O)CC1S/C(=N/N=C/C2CC=CCC2)NC1=O (configuration not stated)	-24	-27	9	3	11	3	.	.	.
CCOc1ccccc1NC(=O)Cc1coc2ccc(C)cc12	-4	6	63*	0	25	8	76*	65*	55*
CC(C)(C)NC(=O)[C@]1(C)CCC[C@@]2(C)C3CC[C@@]4(C)C[C@]3(CCC21)CC4=O (some centres not stated)	9	.	52*	-3	24	17	42	44	42
COc1ccc(CN2CCN(Cc3ccc4cc(F)ccc4n3)CC2CCO)c(C)c1C (configuration not stated)	-1	-4	21	-1	13	14	.	.	.
COc1ccc(CN2CCC(=O)N([C@H](CO)c3ccccc3)CC2)cc1	-4	3	13	1	-6	-9	.	.	.
COc1ccc(C2/C(=C(/O)c3ccc(Br)cc3)C(=O)C(=O)N2C)cc1 (configuration not stated)	-15	12	17	3	-10	-4	.	.	.
CCCSc1nsc(NC(=O)Nc2ccc(F)cc2F)n1	-1	19	51*	-1	25	33	51*	23	36
SMILES	TIM10 inh	NALP1 yeast inh	NLRP3 yeast inh	V-ATPase pH	tim23-1 inh	tim10-1 inh	NALP3 yeast conf	Casp1-ASC yeast	NALP3 yeast rt
COC(=O)Nc1ccc(SCC(=O)c2cccc([N+](=O)[O-])c2)cc1	1	24	54*	-7	23	7	63*	58*	41
O=C(Nc1sc2c(c1C(=O)O)CCCC2)c1ccc(F)cc1	4	13	1	-4	24	12	.	.	.
Cc1cc2nc(-c3ccc(SCC(=O)NC(C)C)nc3)[nH]c2cc1C	1	9	1	.	5	-2	.	.	.
COCc1cc(N2CCOCC2)nc(SCc2ccc(Cl)cc2)n1	9	18	58*	3	9	-7	47*	68*	43
O=C(NC1CCCN(c2ccc(C(F)(F)F)cn2)C1)c1ccncc1 (configuration not stated)	-38	2	2	3	-125	33	.	.	.
CCN(C(=O)c1ccco1)c1nc(CC(=O)Nc2ccc(Cl)cc2)cs1	20	23	36	-3	24	-1	.	.	.
Cc1ccc(S(=O)(=O)CC(=O)Nc2nc(C(C)(C)C)cs2)cc1	4	4	51*	2	43	34	73*	61*	49
O=C(NC1CCN(S(=O)(=O)c2cccc(Cl)c2)CC1)C1CCCCC1	0	35	53*	0	4	-14	56*	25	20
COC(=O)C1CCc2c(ccc3c2CCCC3)C1=O (configuration not stated)	.	.	.	-1	.	.	.	.	.
COc1ccc(C)cc1NC(=O)C1CCN(S(=O)(=O)c2ccc3c(c2)C(C)(C)C(=O)N3C)CC1	-1	-3	80*	-2	-6	15	47	15	17
CC(C)(C)NC(=O)C(c1ccc(O)cc1)N(C(=O)CCC(=O)Nc1nccs1)c1ccc(F)cc1 (configuration not stated)	-5	24	4	-1	8	14	.	.	.
CCOc1ccc(C(=O)CCc2nc3ccccc3s2)cc1	21	9	67*	0	25	-3	67*	65*	60*
COc1ccc(-c2cc(-c3cccs3)nc3sc(C#N)c(N)c23)cc1	17	19	15	-4	28	35	.	.	.
CCN(CC)c1ccc2nc3ccccc3[n+](CC)c2c1	27	28	67*	-3	21	29	73*	44	57*
CC(Oc1cccc(Cl)c1)C(=O)N1CCCN(C)CC1 (configuration not stated)	5	28	11	-1	-12	-12	.	.	.
